Results as given in ChEMBL document CHEMBL3988442, “University of Dundee, Small-Polar-MMV Screening Library” (2021).
For some of these results: Potency and affinity values are given separately.

Columns and labels:
Parameters in all cases: scale not given: direction of the effect not stated beside the values
[1] = molecular target: Protein translocase subunit SecA (Escherichia coli (strain K12)) (UniProt P10408); assay: Assay to Identify E. coli SecA ATPase Inhibitors; assay type: functional; details: 30 µM
Sequence of Protein translocase subunit SecA (Escherichia coli (strain K12)) (P10408 whole entry): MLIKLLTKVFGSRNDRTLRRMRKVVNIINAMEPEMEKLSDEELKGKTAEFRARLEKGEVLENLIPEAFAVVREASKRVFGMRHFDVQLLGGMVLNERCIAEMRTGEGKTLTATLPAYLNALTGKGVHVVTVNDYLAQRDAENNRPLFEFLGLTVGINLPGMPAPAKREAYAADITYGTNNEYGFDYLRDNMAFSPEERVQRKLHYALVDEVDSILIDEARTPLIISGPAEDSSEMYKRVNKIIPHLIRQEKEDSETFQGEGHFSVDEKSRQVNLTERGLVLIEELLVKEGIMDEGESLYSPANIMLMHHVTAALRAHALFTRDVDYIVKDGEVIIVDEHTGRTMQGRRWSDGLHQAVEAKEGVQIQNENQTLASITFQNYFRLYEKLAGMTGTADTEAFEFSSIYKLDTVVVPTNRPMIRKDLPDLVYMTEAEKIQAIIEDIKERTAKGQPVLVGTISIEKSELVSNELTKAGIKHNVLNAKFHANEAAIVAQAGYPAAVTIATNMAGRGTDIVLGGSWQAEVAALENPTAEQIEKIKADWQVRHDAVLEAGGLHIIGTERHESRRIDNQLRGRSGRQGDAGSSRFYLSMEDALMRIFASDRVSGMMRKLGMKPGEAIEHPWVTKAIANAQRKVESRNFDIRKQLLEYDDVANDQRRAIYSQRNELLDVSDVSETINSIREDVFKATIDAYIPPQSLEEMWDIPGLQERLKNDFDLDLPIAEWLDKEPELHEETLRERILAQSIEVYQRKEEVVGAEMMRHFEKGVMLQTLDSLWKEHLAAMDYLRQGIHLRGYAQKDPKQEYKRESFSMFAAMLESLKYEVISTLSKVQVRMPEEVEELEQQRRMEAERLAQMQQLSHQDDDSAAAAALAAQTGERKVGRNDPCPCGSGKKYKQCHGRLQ

[2] = molecular target: T1, Ubiquitin-activating enzyme e1, putative (Leishmania donovani (strain BPK282A1)) (UniProt E9BSI1); assay: Leishmania donovani Ubiquitin Activating Enzyme (LdE1); assay type: functional; details: 30 µM
T1 sequence (whole entry): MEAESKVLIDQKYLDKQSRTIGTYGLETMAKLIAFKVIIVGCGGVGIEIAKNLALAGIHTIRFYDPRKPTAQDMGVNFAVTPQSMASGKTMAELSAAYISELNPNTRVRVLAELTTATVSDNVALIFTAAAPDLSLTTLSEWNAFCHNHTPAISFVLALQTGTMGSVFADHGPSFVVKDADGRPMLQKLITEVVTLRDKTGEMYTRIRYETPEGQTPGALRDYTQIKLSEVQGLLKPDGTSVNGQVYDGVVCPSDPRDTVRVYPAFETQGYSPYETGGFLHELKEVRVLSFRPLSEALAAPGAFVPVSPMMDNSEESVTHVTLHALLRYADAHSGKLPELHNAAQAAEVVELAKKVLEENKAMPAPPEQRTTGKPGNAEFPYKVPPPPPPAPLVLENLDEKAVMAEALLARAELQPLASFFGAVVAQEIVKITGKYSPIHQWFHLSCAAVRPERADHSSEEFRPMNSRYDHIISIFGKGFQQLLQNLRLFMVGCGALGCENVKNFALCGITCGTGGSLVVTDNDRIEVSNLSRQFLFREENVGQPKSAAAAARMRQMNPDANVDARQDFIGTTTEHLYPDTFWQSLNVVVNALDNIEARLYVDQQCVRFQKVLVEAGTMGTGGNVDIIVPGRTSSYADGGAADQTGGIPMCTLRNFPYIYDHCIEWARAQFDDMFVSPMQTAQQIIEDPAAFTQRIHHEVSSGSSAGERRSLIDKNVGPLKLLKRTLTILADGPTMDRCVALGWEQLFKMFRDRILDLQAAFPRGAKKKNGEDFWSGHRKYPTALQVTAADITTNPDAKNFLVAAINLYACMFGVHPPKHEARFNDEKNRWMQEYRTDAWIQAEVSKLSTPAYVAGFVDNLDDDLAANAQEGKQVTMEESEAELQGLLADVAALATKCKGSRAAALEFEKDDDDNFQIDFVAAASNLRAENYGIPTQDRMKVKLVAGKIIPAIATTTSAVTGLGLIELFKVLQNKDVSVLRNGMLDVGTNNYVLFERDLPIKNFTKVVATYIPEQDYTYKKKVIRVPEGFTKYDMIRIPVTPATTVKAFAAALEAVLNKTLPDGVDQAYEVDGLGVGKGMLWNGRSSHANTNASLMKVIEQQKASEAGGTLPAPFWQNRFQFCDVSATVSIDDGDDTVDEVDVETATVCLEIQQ

[3] = molecular target: AMP-activated protein kinase, AMPK (Homo sapiens) (UniProt P54646+O43741+P54619+Q9UGJ0+Q9Y478+Q13131+Q9UGI9); assay: AMP-dependent Kinase enzyme assay. An in vitro enzyme assay that detects ADP turnover that is directly proportional to AMPK activity. This uses naive AMPK that is activated during the assay with MK-8722; assay type: functional; details: 30 µM
[4] = molecular target: Sialic acid-binding Ig-like lectin 9 (Homo sapiens) (UniProt Q9Y336); assay: Hs-Siglec9 ALPHAscreen SOP 20170721; details: 10 µM
Sequence of Sialic acid-binding Ig-like lectin 9 (Homo sapiens) (Q9Y336 whole entry): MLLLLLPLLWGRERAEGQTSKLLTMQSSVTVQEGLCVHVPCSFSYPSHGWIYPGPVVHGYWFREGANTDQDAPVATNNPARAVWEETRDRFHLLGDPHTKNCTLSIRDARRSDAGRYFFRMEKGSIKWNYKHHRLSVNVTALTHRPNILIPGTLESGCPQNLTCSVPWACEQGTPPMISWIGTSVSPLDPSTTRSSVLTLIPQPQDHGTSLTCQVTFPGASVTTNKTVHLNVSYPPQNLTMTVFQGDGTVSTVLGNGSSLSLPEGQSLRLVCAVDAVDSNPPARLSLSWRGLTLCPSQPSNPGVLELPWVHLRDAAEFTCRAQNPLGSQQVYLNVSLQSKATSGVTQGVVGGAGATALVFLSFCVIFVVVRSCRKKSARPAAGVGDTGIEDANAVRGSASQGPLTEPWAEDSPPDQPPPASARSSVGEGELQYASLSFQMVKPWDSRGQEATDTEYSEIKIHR

[5] = system: Trypanosoma cruzi; assay: Trypanosoma cruzi phosphomannomutase and mannose-1-phosphate guanylyltransferase assay; assay type: functional; details: 10 µM
[6] = molecular target: T2, Arginase-2, mitochondrial (Homo sapiens) (UniProt P78540); assay: in vitro enzyme assay to detect the production of urea directly proportional to the activity of Arginase II; assay type: functional; details: 33.3 µM; further: in the data most compounds retested in dose-response had high values
T2 sequence (whole entry): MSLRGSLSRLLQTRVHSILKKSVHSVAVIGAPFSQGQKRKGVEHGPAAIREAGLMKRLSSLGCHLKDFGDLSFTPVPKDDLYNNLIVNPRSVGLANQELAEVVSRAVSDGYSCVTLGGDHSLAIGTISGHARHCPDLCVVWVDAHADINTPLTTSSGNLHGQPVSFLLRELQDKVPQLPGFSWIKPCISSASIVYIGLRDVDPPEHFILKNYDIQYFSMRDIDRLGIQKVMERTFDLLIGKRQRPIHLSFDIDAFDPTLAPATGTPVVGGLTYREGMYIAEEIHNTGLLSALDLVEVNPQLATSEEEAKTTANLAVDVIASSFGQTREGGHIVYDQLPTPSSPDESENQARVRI

[7] = molecular target: T3, Proteasome subunit beta (Trypanosoma cruzi) (UniProt O96673); assay: Trypanosoma cruzi proteasome chymotrypsin-like activity (TcProtChymo) assay.; further: in the data most compounds retested in dose-response had high values; assay type: functional; details: 9.37 µM
T3 sequence (whole entry): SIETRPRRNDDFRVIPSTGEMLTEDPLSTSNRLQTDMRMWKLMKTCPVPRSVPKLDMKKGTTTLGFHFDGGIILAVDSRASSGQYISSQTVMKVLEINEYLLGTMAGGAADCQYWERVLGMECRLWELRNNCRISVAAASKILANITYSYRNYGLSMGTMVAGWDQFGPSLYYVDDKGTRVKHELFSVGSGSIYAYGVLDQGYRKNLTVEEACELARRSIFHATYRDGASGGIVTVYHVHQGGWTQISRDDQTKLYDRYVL

[8] = organism: Homo sapiens; assay: To identify inhibition of the IFN signalling (Jak-Stat) pathway via expression of an eGFP reporter gene under the control of an IFN-stimulated response element (ISRE) containing MxA promoter.; assay type: functional; details: 30 µM
[9] = molecular target: T4, Tyrosyl-tRNA synthetase, putative (Trypanosoma cruzi (strain CL Brener)) (UniProt Q4DSP6); assay: Trypanosoma cruzi tyrosyl tRNA synthetase (TcYRS) _High Tyrosine SOP; assay type: functional; details: 30 µM; further: in the data most compounds retested in dose-response had high values
T4 sequence (whole entry): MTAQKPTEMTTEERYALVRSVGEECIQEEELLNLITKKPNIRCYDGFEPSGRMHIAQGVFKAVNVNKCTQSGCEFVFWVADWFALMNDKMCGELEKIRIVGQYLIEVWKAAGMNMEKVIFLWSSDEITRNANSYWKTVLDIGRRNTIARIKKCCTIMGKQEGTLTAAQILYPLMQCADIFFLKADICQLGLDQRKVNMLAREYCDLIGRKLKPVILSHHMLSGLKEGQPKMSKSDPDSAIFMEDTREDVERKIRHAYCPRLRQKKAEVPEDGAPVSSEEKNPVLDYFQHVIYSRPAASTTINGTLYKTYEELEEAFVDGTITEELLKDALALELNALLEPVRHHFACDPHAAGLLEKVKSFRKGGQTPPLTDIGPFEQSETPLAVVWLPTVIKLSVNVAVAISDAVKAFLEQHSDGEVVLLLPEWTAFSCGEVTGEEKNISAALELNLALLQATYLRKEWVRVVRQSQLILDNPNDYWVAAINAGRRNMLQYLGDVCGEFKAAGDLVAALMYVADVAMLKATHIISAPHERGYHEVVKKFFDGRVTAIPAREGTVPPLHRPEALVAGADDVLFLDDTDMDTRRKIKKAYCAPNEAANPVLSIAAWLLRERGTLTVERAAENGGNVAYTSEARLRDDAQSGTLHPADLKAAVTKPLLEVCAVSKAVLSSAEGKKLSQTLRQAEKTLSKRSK

[10] = molecular target: T4, Tyrosyl-tRNA synthetase, putative (Trypanosoma cruzi (strain CL Brener)); assay: Trypanosoma cruzi tyrosyl tRNA synthetase (TcYRS) SOP; assay type: functional; details: 30 µM
[11] = molecular target: Chromo domain-containing protein 1 (Saccharomyces cerevisiae (strain ATCC 204508 / S288c) (Baker's yeast)) (UniProt P32657); assay: ScCHD-1 Enzyme Inhibition Assay; assay type: functional; details: 30 µM; further: in the data most compounds retested in dose-response had high values
Sequence of Chromo domain-containing protein 1 (Saccharomyces cerevisiae (strain ATCC 204508 / S288c) (Baker's yeast)) (P32657 whole entry, the tested form may be a part): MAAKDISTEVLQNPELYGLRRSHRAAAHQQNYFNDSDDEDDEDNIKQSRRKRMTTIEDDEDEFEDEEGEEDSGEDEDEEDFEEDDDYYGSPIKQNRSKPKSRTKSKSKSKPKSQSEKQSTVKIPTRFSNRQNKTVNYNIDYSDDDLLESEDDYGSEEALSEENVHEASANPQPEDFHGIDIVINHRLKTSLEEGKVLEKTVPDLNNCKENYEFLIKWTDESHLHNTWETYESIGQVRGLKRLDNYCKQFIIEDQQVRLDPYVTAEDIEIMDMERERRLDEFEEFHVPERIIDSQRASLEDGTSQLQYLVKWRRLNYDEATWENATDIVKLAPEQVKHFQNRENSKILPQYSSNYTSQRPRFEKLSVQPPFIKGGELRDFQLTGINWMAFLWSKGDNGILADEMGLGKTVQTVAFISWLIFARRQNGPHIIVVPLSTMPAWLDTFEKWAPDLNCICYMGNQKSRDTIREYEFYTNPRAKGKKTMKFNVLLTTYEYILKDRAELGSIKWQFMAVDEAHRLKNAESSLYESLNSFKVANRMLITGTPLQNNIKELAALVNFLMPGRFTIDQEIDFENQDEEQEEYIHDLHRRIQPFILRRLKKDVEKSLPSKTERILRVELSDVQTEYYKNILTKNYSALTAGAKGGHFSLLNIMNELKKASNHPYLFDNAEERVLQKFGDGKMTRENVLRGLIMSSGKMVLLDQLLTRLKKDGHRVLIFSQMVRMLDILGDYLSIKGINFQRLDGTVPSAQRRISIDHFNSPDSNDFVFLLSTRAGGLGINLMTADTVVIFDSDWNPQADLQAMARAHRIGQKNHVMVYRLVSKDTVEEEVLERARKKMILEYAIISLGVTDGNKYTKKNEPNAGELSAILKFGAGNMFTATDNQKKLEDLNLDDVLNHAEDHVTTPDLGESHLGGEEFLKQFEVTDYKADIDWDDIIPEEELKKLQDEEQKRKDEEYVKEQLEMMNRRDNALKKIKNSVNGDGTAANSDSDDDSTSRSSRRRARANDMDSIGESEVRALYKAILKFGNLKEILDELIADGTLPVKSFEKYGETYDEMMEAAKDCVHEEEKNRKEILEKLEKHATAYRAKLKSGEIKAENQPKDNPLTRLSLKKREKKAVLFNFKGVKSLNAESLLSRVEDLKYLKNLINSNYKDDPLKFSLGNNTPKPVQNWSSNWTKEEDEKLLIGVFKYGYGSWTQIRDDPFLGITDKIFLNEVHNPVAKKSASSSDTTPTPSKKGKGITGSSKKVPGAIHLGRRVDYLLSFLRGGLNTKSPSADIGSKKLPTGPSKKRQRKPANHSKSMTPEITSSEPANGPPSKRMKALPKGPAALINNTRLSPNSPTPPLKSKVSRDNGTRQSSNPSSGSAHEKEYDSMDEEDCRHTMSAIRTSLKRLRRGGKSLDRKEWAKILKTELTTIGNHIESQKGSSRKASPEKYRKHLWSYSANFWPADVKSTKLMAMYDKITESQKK

SMILES | Percent Effect [1] [%] | Percent Effect [2] [%] | Percent Effect [3] [%] | Percent Effect [4] [%] | Percent Effect [5] [%] | Percent Effect [6] [%] | Percent Effect [7] [%] | Percent Effect [8] [%] | Percent Effect [9] [%] | Percent Effect [10] [%] | Percent Effect [11] [%]
COCCCNC(=O)NCc1ccc(C)cc1 | -4.5 | 6.33 | -3.62 | -1.57 | -0.308 | -4.52 | 13.2 | 1.42 | 5.21 | 17.7 | -28.6
CCn1nc(CC(C)C)cc1C(=O)N1CC[C@@H](O)C1 | -4.98 | 18.7 | -5.58 | 22.7 | 2.82 | 9.38 | 12.7 | -2.86 | 3.83 | 13.6 | 92.8
CC(CNC(=O)Nc1cn[nH]c1)N1CCc2ccccc2C1 (stereo not given) | -4.87 | 15.6 | -4.05 | -3.09 | -1.67 | 0.632 | 14.2 | 12.5 | 9.52 | 21.2 | -18
CN(C)C(=O)COC1COC2(CCN(S(C)(=O)=O)CC2)C1 (stereo not given) | 0.201 | 13.5 | 1.81 | -7.02 | -1.47 | 9.87 | 18.1 | -9.56 | 4.32 | 12.8 | -1.01
COc1cccc(CCNS(=O)(=O)c2ccc(NC(C)=O)cc2)c1 | -3.33 | 5.26 | 4.42 | -2.24 | -4.58 | -8.28 | 17 | 21.2 | 1.06 | 10.4 | -4.22
CN(CCOc1cccc(CN)c1)C1CCOCC1 | 1.04 | 2.7 | -5.71 | -2.08 | 1.54 | -5.24 | 7.41 | -5.29 | 1.59 | 9.76 | 13.5
Cn1cc(CN2C[C@@H]3COC[C@]3(COc3ccc(C#N)cn3)C2)cn1 | -0.614 | 5.48 | -2.34 | 6.07 | -1.98 | 1.2 | 11.4 | 13.4 | 8.33 | 11.1 | -0.913
CCC1=N[C@@]2(CC[C@@H]3CN(Cc4ccc(Cl)cc4)C[C@@H]32)C(=O)N1 | -2.1 | 2.7 | 2.16 | -3.03 | -7.72 | -0.955 | 20.3 | 3.29 | 2.16 | 2.56 | 0.0576
CS(=O)(=O)N[C@@H]1CCO[C@]2(CCN(C(=O)c3cnccn3)C2)C1 | -3.71 | 10.8 | 1.74 | -2.86 | 1.07 | 0.955 | 22.7 | 5.57 | 7.57 | 17.9 | 2.48
Cc1ccoc1-c1nnc(CNCC2CCCN2c2cccnn2)o1 (stereo not given) | -6.58 | 0 | -0.825 | 2.96 | 1.98 | -0.798 | 9.33 | 6.87 | 9.38 | 13.6 | 1.55
O=C(COc1coc(CN2CCOCC2)cc1=O)c1ccc(Cl)cc1 | -3.55 | 2.63 | 5.88 | 11 | -2.04 | -11.8 | 12 | 20.8 | -1.06 | 0 | -0.42
CCN1C[C@@H]2[C@@H](OC)CCN(S(=O)(=O)c3ccccc3)[C@@H]2C1 | -1.54 | 16 | 3.6 | -7.4 | -7.48 | 0.233 | 11.4 | -3.22 | 1.06 | 6.41 | -5.54
CCN(CC)c1ccc(C(=O)N(C)Cc2c(C)noc2C)cn1 | -4.04 | 10.5 | -4.84 | -2.69 | -7 | 10.1 | -5.84 | 10.8 | 3.45 | 11.1 | -1.15
Cc1nccn1CC1CCCN1CCCc1nc(-c2cccs2)no1 (stereo not given) | -0.0404 | 21.6 | -8.26 | -4.35 | -2.92 | -11.6 | 13.3 | 36.5 | 3.45 | 13.6 | 2.34
COCCN1CCCC(c2nc3c([nH]2)CC(C)(C)CNC3=O)C1 (stereo not given) | 0.299 | 5.41 | -1.1 | 13.4 | 2.32 | 25.2 | 12.4 | 10.5 | 5.82 | 9.76 | 0.619
CCN1CCC(CNC(=O)C2(c3cccc(C)c3)CC2)C1 (stereo not given) | -2.88 | -1.27 | 6.26 | 2.04 | -7.69 | 5.81 | 10.1 | 13.3 | 11.5 | 15.2 | -11.4
NCCn1nc(C2CCN(C(=O)CC3CCCCC3)C2)c2nccnc21 (stereo not given) | -2.44 | -10.7 | 3.88 | 8.44 | 1.57 | -3.5 | -10.5 | 11.9 | -8.51 | 8.97 | -1.74
CC(Cn1cccn1)NC(=O)Nc1nnc(C2CC2)s1 (stereo not given) | -8.16 | 13 | 2.37 | 7.36 | 1.12 | -0.356 | -0.845 | 10.7 | 7.77 | 12.2 | -5.78
CCC(C)NC(=O)NCCCn1nc2ccccn2c1=O (stereo not given) | -2.08 | 13.5 | -4.74 | -3.56 | 7.08 | -3.61 | 16.4 | -114 | 1.48 | 18.5 | -14.5
Cc1nn(CC(=O)N2CCC(Nc3cccnn3)CC2)c(C)c1Cl | -7.99 | 10.5 | -2.51 | 1.71 | 10.3 | -4.6 | 4.68 | 14.1 | 6.37 | 19.5 | -11.8
